# Bioassay records as filed in PubChem BioAssay.
# TRPM1 prom inh = inhibitors of MITF-dependent TRPM1 promoter reporter, primary screen, cell-based, SK-MEL-5, single point, luciferase; SK-MEL-5 TRPM1 promoter luciferase, 24 h; inhibition, % at 12.5 µM; actives 0.83% (n = 330,000);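 active = mean inhibition across replicates of 60% or more, whatever share of single replicates reaches that level; inconclusive = some that reach 60%, reason not given; inactive = mean inhibition across replicates below 60%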
# LGR2 antag = inhibitors of bursicon-induced LGR2 CRE-luciferase signal, primary screen, cell-based, HEK293, CRE-luciferase reporter, bursicon stimulation. inhibition, % at 9.99 µM. actives 0.35% (n = 380,000). bursicon-stimulated, 4 h;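 active = drop in luminescence signal, shown as inhibition above about 50% in the replicate tests, limit read from the data, passing the limit was not always enough; inconclusive = probably only some replicates passing the limit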;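 note: agonist challenge used bursicon conditioned medium at about half maximal strength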
# LMP1 NFkB inh = EBV LMP1-driven NF-kappaB luciferase reporter inhibitors, primary screen, cell-based, luminescence, single point; actives 0.69% (n = 350,000); inhibition, % at 12.5 µM; AID 504558, 2011; LMP1-induced NF-kappaB luciferase reporter cells; in the data active = inhibition above about 41%; inconclusive = no clear call, values can overlap the other calls
# TWEAK Fn14 block = inhibitors of TWEAK-Fn14 signaling, primary screen, luciferase reporter cells, uHTS; TWEAK-stimulated Fn14 reporter cells, luciferase luminescence, 8 h; inhibition, % at 10 µM; actives 2% (n = 360,000); AID 1159606, 2016; in the data active = inhibition above about 50%
# TROY signal inh = inhibitors of TROY-driven NF-kB signaling, primary screen, Q293 LMP1-TROYcd cells, NF-kB luciferase, uHTS; Q293 LMP1-TROYcd NF-kB luciferase reporter, 4 h; inhibition, % at 10 µM; actives 0.98% (n = 360,000); AID 1347056, 2019;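 active = compounds whose plate-normalised and pattern-corrected inhibition of the luciferase reporter signal at the single screening dose is 50% or more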
# MITF TRPM1 HTS = activators of MITF-driven TRPM1 promoter reporter, primary screen, cell-based, SK-MEL-5, luciferase, single point; AID 588334, 2011; actives 0.75% (n = 300,000); SK-MEL-5 TRPM1-promoter luciferase, 24 h; % of positive control, neutral wells = 0; activation, % at 12.5 µM;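 active = mean activation of at least 80% with every replicate also reaching 80%; inconclusive = mean reaches 80% but some replicate falls short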
# Hits are given with their value; - = inactive; ? = inconclusive; . = not tested or not shown; ! = not active in a repeat. Hits are enriched below; roughly 3% of the tested compounds scored in any of these assays.
SMILES,TRPM1 prom inh,LGR2 antag,LMP1 NFkB inh,TWEAK Fn14 block,TROY signal inh,MITF TRPM1 HTS
COCCSc1nnc(NS(=O)(=O)c2ccc(C)cc2)s1,-,-,-,-,54,-
Cc1ccc(C(=O)Nc2nccc(-c3cccs3)n2)cc1,-,.,-,-,-,.
COc1cc2c(cc1OC)C(C)=NC1(CCCCC1)C2,-,-,-,-,-,-
Cc1ccccc1OCc1n(CC(=O)OC2CC(C)CCC2C(C)C)c2ccccc2[n+]1C (stereo unspecified),97.4!,74.7,-,83.2!,64.5,-
CCn1c(/C=N/Nc2ccc(C(=O)O)cc2)nc2ccccc21,-,.,-,-,-,-
Cc1ccc(NC(=O)c2ccc(CSc3nccc(C)n3)cc2)cc1,-,-,-,-,-,-
CO[C@@H]1CN(C)C(=O)c2ccc(NC(=O)Cc3ccccc3)cc2OC[C@H](C)N(CC2CC2)C[C@@H]1C,.,-,.,.,.,.
Cc1ccc(S(=O)(=O)Nc2ccc3c(c2)C(=O)N([C@@H](C)CO)C[C@@H](C)[C@H](CN(C)C(=O)c2ccncc2)OCCCC[C@H](C)O3)cc1,.,-,.,.,.,.
O=C1c2ccccc2C(=O)c2c1oc(C(F)(F)F)c2C(=O)c1ccccc1,103,.,68,74,55,-
C[C@@H]1CN([C@@H](C)CO)C(=O)Cc2cc(NC(=O)CCC(F)(F)F)ccc2O[C@@H]1CN(C)C(=O)Nc1ccc(F)cc1,.,-,.,.,.,.
CCN(C(=O)C1CC1)C1CCS(=O)(=O)C1 (stereo unspecified),-,-,-,-,66.5,-
CCOC(=O)c1nn(-c2ccc(Cl)cc2)cc1O,-,-,-,-,-,101.3
CCCC#Cc1ccc2c(c1)O[C@@H](CN(C)C(=O)CC1CC1)[C@H](C)CN([C@H](C)CO)S2(=O)=O,.,-,.,.,.,.
Cc1ccccc1S(=O)(=O)N1[C@H](C#N)[C@H](c2ccc(C#CC3CCCCC3)cc2)[C@H]1CO,.,76,.,.,.,.
Cc1cc(O)c(C(C)C)cc1C1(c2cc(C(C)C)c(O)cc2C)OC(=O)c2ccccc21,-,70,-,97,85,.
CC1CC(=O)C2=C(C1)Nc1ccccc1SC2c1ccc(F)cc1 (stereo unspecified),-,-,-,-,67,-
COc1ccc(CCn2c(-c3ccco3)nc3nc4ccccc4nc32)cc1,-,-,-,57.2,-,-
Cn1cc(/C=N/n2cnc3sc4c(c3c2=O)CCCC4)c2ccccc21,-,.,-,-,-,.
Cc1cccc(OCC(=O)Nc2ccccc2N2CCCCC2)c1,-,.,-,-,-,.
Cn1nc(-c2ccc(Cl)cc2)c2cc(C(=O)N3CCN(c4ccccn4)CC3)sc21,-,.,-,79,52,-
O=[N+]([O-])/C=C\c1ccc(N2CCCC2)c(F)c1,94,.,-,-,-,-
Cc1ccc(-n2c(Cl)c(Cl)nc(Cl)c2=O)cc1,95,.,72,102,63,-
O=C(Nc1ccc(-c2nc3ccccc3[nH]2)cc1)c1ccccc1NS(=O)(=O)c1ccc(F)cc1,-,-,-,-,58,-
O=C1NC(=S)N/C1=C\c1cccnc1,-,-,-,50.4,-,.
N#CC(C#N)=NNc1ccc(S(=O)(=O)N2CCCC2)cc1,-,-,-,51.0,54.6,-
CC=Cc1ccc2n(c1=O)C[C@@H]1[C@@H](CO)[C@H](C(=O)NCCC)[C@H]2N1CC1CCCC1 (mixture of isomers),.,-,.,.,.,.
N#Cc1c(SCc2ccccc2)nc(N2CCOCC2)c2c1CCCC2,-,.,-,-,-,-
COCCCn1c(SCC(=O)NC2CCCCC2)nc2ccccc2c1=O,.,-,-,-,-,.
